Screening data (PubChem)
BL2 CD40 inh – CD40 pathway inhibition in BL2 cells; 83,000 compounds, 0.94% hits; inhibition, % at 10 µM; BL2 NF-kB luciferase reporter, CD40L-induced, 4 h; AID 1053188;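 active = mean inhibition of at least 50% with a set share of replicates also reaching that level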
Hits are given with their value; 0 = inactive; ! = not active in a repeat; [ ] = dose if it differs, or a comment. Shown is part of a subset that was picked to be rich in hits.

SMILES | BL2 CD40 inh
CCC(=O)N1C[C@@H](O)COC[C@@H]2O[C@H](CC(=O)NCc3ccc(Oc4ccccc4)cc3)CC[C@H]21 | 0
C[C@@H]1CCCCO[C@H](CN(C)C(=O)Nc2ccc(C(F)(F)F)cc2)[C@@H](C)CN([C@@H](C)CO)C(=O)c2cc(NS(=O)(=O)c3cn(C)cn3)ccc2O1 | 0
COC(=O)c1cc(=O)c2ccc(OC)cc2o1 | 0
Cc1nonc1C(=O)N/N=C/c1ccc([N+](=O)[O-])o1 | 0
O=C(Nc1cccc(N2C(=O)C=CC2=O)c1)c1cccs1 | 99
CC(OC(=O)c1cc(Br)ccc1O)C(=O)Nc1ccc(S(=O)(=O)N2CCCC2)cc1 (stereo not drawn) | 65.2
CC(C)CCC(CCNCc1ccccn1)c1ccc2c(c1)OCO2 (stereo not drawn) | 0
COc1ccc(NC(=O)N(C)C[C@H]2OCc3ccccc3-c3c(n(C)c4ccccc34)C(=O)N([C@H](C)CO)C[C@@H]2C)c(OC)c1 | 0
Cc1nn(Cc2ccccc2)c(C)c1C(=O)OCC(=O)c1cc(C)n(CC(F)(F)F)c1C | 0
CCC(C)NS(=O)(=O)c1ccc(NC(C)=O)cc1 (stereo not drawn) | 0
C[C@@H]1CN(C)C(=O)c2ccccc2O[C@@H]1CN(C)C(=O)OC(C)(C)C | 0
CN(C)c1ccc(C=C2C=C(c3ccccc3)OC2=O)cc1 | 0
Cc1[nH]c2ccccc2c1C(c1ccncc1)N1CCC(C)CC1 (stereo not drawn) | 0
COc1ccccc1N1CCN(c2ccc(S(=O)(=O)N3CCN(C)CC3)cn2)CC1 | 0
CN(C[C@H]1[C@@H](c2ccccc2)[C@@H](CO)N1C(=O)C1CCC1)C(=O)c1ccncc1 | 0
CN(C)c1ccc(C=c2c3cc([N+](=O)[O-])ccc3n3c2cc(-c2ccccc2)[n+]3C)cc1 | 90.6
COC(=O)c1ccc(CSc2nnc3c(Cl)cc(Cl)cn23)o1 | 67
O=C(NCC1CC1)[C@@H]1[C@@H](CO)[C@@H]2Cn3c(ccc(-c4cccc(F)c4)c3=O)[C@@H]2N1CC1CCOCC1 | 0
NC1=C(Br)C(=O)c2ncccc2C1=O | 70
COc1ccccc1OCC(=O)N1CCN(c2ccccc2OC)CC1 | 0
N#C[C@@H]1[C@H](c2ccc(C#Cc3ccccc3F)cc2)[C@@H](CO)N1C(=O)C1CCC1 | 81
C[C@@H]1CN([C@@H](C)CO)C(=O)c2cc(C#C[C@@H](C)O)cnc2O[C@H]1CN(C)Cc1cccc(C(=O)O)c1 | 0
C[C@H]1CC=CC[C@H](c2cccc(Cl)c2)NC(=O)[C@H](Cc2ccccc2)N(C)C(=O)c2ccccc2O1 (mixture of isomers) | 0
O=C(COc1ccccc1)c1ccccc1 | 0
CCCNC(=O)N1[C@@H](C#N)[C@@H](c2ccc(C3=CCCCC3)cc2)[C@@H]1CO | 0
SMILES | BL2 CD40 inh
CCC(=O)N1[C@H](CN(C(C)C)S(C)(=O)=O)[C@H](c2ccccc2)[C@@H]1CO | 0
CC1CCN(C(C)C(=O)Nc2ccc(S(=O)(=O)N3CCCC3)cc2)CC1 (stereo not drawn) | 0
COc1ccc2c3c([nH]c2c1)[C@@H](CO)N(Cc1nccs1)CC31CCN(Cc2cccnc2)CC1 | 0
CC(=O)N1[C@H](CO)[C@H](c2ccc(C3=CCCC3)cc2)[C@H]1CNC(=O)CN(C)C | 0
N#Cc1cccc(-c2ccc([C@@H]3[C@@H](CO)N4CCCCN(C(=O)Nc5cccc(F)c5)C[C@@H]34)cc2)c1 | 0
CC(OC(=O)c1ccccn1)C(=O)Nc1ccc2c(c1)OCCO2 (stereo not drawn) | 0
COCC(=O)N1C[C@H]2[C@@H](c3ccccc31)[C@@H](CO)N2C(=O)C1CCCCC1 | 0
COc1cccc(C=NNC(=O)c2ccncc2)c1O | 0
COC(=O)CCS(=O)(=O)c1nc(-c2ccccc2)cc(C(F)(F)F)n1 | 95
COc1ccc2c3c([nH]c2c1)[C@@H](CO)N(C)CC31CCN(C(=O)c2ccccc2F)CC1 | 0
Cc1csc(NC(=O)c2ccc(N3CCCC3=O)cc2)n1 | 92
O=C(NC1CCC1)[C@@H]1[C@@H](CO)[C@@H]2Cn3c(ccc(-c4ccncc4)c3=O)[C@H]1N2Cc1cocn1 | 0
CC12CN3CC(C)(CN(C1)C3c1ccc3c(c1)OCO3)C2=O (stereo not drawn) | 36
Nc1nc(=O)c2ccccc2s1 | 51
N#C[C@@H]1[C@@H](c2ccccc2C2=CCCC2)[C@H](CO)N1C(=O)CN1CCOCC1 | 0
CN1C[C@H]2[C@@H](c3ccccc31)[C@H](CO)N2C(=O)C1CC1 | 0
CS(=O)(=O)N1[C@H](CO)[C@@H](c2ccccc2)[C@@H]1C#N | 0
O=C1CC(c2cccs2)Sc2nc3ccccc3n21 (stereo not drawn) | 0
Cc1ccc(-n2ccnc(SCC(=O)NC3CCCC3)c2=O)cc1Cl | 0
CN(C)C(=O)c1cccc(-c2ccc([C@@H]3[C@@H](CO)N4C(=O)CN(C(=O)C5CCCC5)C[C@@H]34)cc2)c1 | 0
Nc1ccc(S(N)(=O)=O)cc1N | 0
COc1ccc(C[C@@H]2CCn3nncc3COC[C@@H](CC(C)C)NC2=O)cc1 | 0
N#C[C@H]1[C@@H](c2ccc(C#Cc3ccc(F)cc3)cc2)[C@H](CO)N1C(=O)C1CCC1 | 0
COc1ccc(OCC(=O)OCC(=O)N2C(C)CCCC2C)cc1 (stereo not drawn) | 0
C[C@H]1CN(C)C(=O)c2cc([N+](=O)[O-])ccc2O[C@@H]1CN(C)C(=O)OC(C)(C)C | 0
SMILES | BL2 CD40 inh
N#Cc1ccc(-c2ccc3c(c2)[C@H]2[C@H](CCN2C(=O)C2CC2)[C@@H](CO)N3)cc1 | 68
CC(C)NC(=O)N(C)C[C@@H]1Oc2c(cccc2N(C)C)C(=O)N(C)C[C@@H]1C | 0
CCCCC#Cc1nc(NC)c2ncn(C3OC(CO)C(O)C3O)c2n1 (stereo not drawn) | 0
Cc1c(CCOC(=O)C23CC4CC(CC(C)(C4)C2)C3)sc[n+]1CC(=O)c1ccccc1 | 0
Cc1cccc(S(=O)(=O)N2CC[C@@H]3[C@@H](CO)Nc4ccc(C#Cc5ccc(F)cc5)cc4[C@@H]32)c1 | 0
CC(C)OC(=O)c1cn(Cc2c(F)cccc2F)c2sc(-c3ccc(NC(=O)C(C)C)cc3)c(CN(C)Cc3ccccc3)c2c1=O | 54.2[25 µM]
CCn1nccc1C(=O)Nc1nc2ccccc2n1CCN1CCCCC1 | 0
C[C@@H]1CN([C@H](C)CO)C(=O)c2cccc(NS(=O)(=O)c3ccccc3)c2O[C@@H]1CN(C)CC1CCCCC1 | 0
CC(C)NC(=O)N(C)C[C@@H]1Oc2ccc(N)cc2C(=O)N(C)C[C@@H]1C | 0
Cc1ccc(P(=O)(CSC(=N)N)c2ccc(C)cc2)cc1 | 61
O=C(Nc1ccc(Cl)c(S(=O)(=O)N2CCOCC2)c1)c1cn2ccccc2n1 | 0
COC(=O)c1ccc(N)cc1O | 0
C[C@@H]1CN(C)C(=O)Cc2ccccc2O[C@H]1CN(C)C | 0
COc1ccccc1C(=O)OCC(=O)Nc1ccc(Cl)cn1 | 48.9
O=C(N/N=C1\CCc2ccccc21)c1ccccc1O | 0
